# PubChem BioAssay AID1159580 (chemical genetic matrix, 2015)
# About 2,000 (36%) of roughly 5,500 compounds were called active. Roughly 18% stayed inconclusive and do not appear here. This is one part of the list. Unmarked numbers belong to inactive results. Rule as the data show it: active = normalized growth mostly below about 0.91 (no sharp cut-off); inconclusive = no clear call, values can overlap the other calls; inactive = mostly above about 0.92.
# Assay: chemical genetic growth profiling, strain panel (AID 1159580);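 also: tested at 20 µM; growth read once vehicle control cultures reached saturation at 30 °C; 1 = growth at the plate median or of vehicle wells; lower values mean less growth of the strain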
# Settings: S. cerevisiae deletion strains, growth OD
# [1] = locus YHR030C, strain SLT2, active compounds read low
# [2] = locus YHR079C, strain IRE1, active compounds read low
# [3] = locus YJL095W, strain BCK1, active compounds read low
# [4] = locus YJR066W, strain TOR1, active compounds read low
# [5] = locus YLR113W, strain HOG1, active compounds read low
# [6] = locus YNL183C, strain NPR1, active compounds read low
# [7] = locus YOR231W, strain MKK1, active compounds read low
# [8] = locus YPL256C, strain CLN2, active compounds read low
smiles,measurement,setting,value
CN1C[C@H](C(=O)N[C@]2(C)C[C@@]3(O)C4CCCN4C(=O)[C@H](Cc4ccccc4)N3C2=O)C=C2c3cccc4[nH]cc(c34)C[C@H]21 (some centres undefined),normalized growth,[1],0.986
same,normalized growth,[2],0.994
same,normalized growth,[3],0.958
same,normalized growth,[4],0.945
same,normalized growth,[5],1
same,normalized growth,[6],0.944
same,normalized growth,[7],0.997
same,normalized growth,[8],0.981
O=C1Nc2ccccc2/C1=C\c1c(Cl)cccc1Cl,normalized growth,"locus YAR019C, strain CDC15, active compounds read low",0.966
same,normalized growth,"locus YBL105C, strain PKC1, active compounds read low",0.963
same,normalized growth,"locus YBR135W, strain CKS1, active compounds read low",0.973
same,normalized growth,"locus YBR136W, strain MEC1, active compounds read low",0.974
same,normalized growth,"locus YBR160W, strain CDC28, active compounds read low",0.972
same,normalized growth,"locus YDL017W, strain CDC7, active compounds read low",0.969
same,normalized growth,"locus YDL028C, strain MPS1, active compounds read low",0.975
same,normalized growth,"locus YDL101C, strain DUN1, active compounds read low",0.964
same,normalized growth,"locus YDL108W, strain KIN28, active compounds read low",0.974
same,normalized growth,"locus YDL132W, strain cdc53, active compounds read low",0.965
same,normalized growth,"locus YDL214C, strain PRR2, active compounds read low",0.951
same,normalized growth,"locus YDR052C, strain DBF4, active compounds read low",0.975
same,normalized growth,"locus YDR054C, strain cdc34, active compounds read low",0.958
same,normalized growth,"locus YDR226W, strain ADK1, active compounds read low",0.963
same,normalized growth,"locus YDR477W, strain SNF1, active compounds read low",0.939
same,normalized growth,"locus YER123W, strain YCK3, active compounds read low",0.945
same,normalized growth,"locus YER133W, strain GLC7, active compounds read low",0.945
same,normalized growth,"locus YFL009W, strain cdc4, active compounds read low",0.96
same,normalized growth,"locus YFL029C, strain CAK1, active compounds read low",0.961
same,normalized growth,"locus YFR003C, strain YPI1, active compounds read low",0.969
same,normalized growth,"locus YFR019W, strain FAB1, active compounds read low",0.976
same,normalized growth,"locus YFR028C, strain CDC14, active compounds read low",0.973
same,normalized growth,"locus YGR040W, strain KSS1, active compounds read low",0.945
same,normalized growth,"locus YGR052W, strain FMP48, active compounds read low",0.981
same,normalized growth,"locus YGR092W, strain DBF2, active compounds read low",0.909
same,normalized growth,[1],0.985
same,normalized growth,[2],0.901
same,normalized growth,"locus YHR082C, strain KSP1, active compounds read low",1.03
same,normalized growth,"locus YHR205W, strain SCH9, active compounds read low",0.918
same,normalized growth,"locus YIL147C, strain SLN1, active compounds read low",0.971
same,normalized growth,[3],0.894
same,normalized growth,"locus YJL128C, strain PBS2, active compounds read low",0.915
same,normalized growth,"locus YJL157C, strain FAR1, active compounds read low",0.946
same,normalized growth,"locus YJR016C, strain ILV3, active compounds read low",0.974
same,normalized growth,"locus YJR066W, strain TOR1 (second series), active compounds read low",0.95
same,normalized growth,[4],1.04
same,normalized growth,"locus YKL048C, strain ELM1, active compounds read low",0.944
same,normalized growth,"locus YKL067W, strain YNK1, active compounds read low",0.963
same,normalized growth,"locus YKL101W, strain HSL1, active compounds read low",0.938
same,normalized growth,"locus YKL193C, strain SDS22, active compounds read low",0.968
same,normalized growth,"locus YKL203C, strain TOR2, active compounds read low",1.01
same,normalized growth,[5],0.845 (active)
same,normalized growth,"locus YLR133W, strain CKI1, active compounds read low",0.962
same,normalized growth,"locus YLR403W, strain SFP1, active compounds read low",0.928
same,normalized growth,"locus YML070W, strain DAK1, active compounds read low",0.954
same,normalized growth,"locus YMR001C, strain CDC5, active compounds read low",0.968
same,normalized growth,"locus YMR205C, strain PFK2 (second series), active compounds read low",0.956
same,normalized growth,"locus YMR277W, strain FCP1, active compounds read low",0.965
same,normalized growth,"locus YNL006W, strain LST8, active compounds read low",0.969
same,normalized growth,"locus YNL020C, strain ARK1, active compounds read low",0.941
same,normalized growth,"locus YNL161W, strain CBK1, active compounds read low",0.968
same,normalized growth,[6],0.989
same,normalized growth,"locus YNL207W, strain RIO2, active compounds read low",0.96
same,normalized growth,"locus YNL222W, strain SSU72, active compounds read low",0.967
same,normalized growth,"locus YNL307C, strain MCK1 (second series), active compounds read low",0.953
same,normalized growth,"locus YOL078W, strain AVO1, active compounds read low",0.963
same,normalized growth,"locus YOL136C, strain PFK27, active compounds read low",0.959
same,normalized growth,"locus YOR061W, strain CKA2, active compounds read low",0.959
same,normalized growth,"locus YOR119C, strain RIO1, active compounds read low",1.02
same,normalized growth,[7],0.953
same,normalized growth,"locus YOR329C, strain SCD5, active compounds read low",0.969
same,normalized growth,"locus YPL031C, strain PHO85, active compounds read low",0.939
same,normalized growth,"locus YPL153C, strain RAD53, active compounds read low",0.935
same,normalized growth,"locus YPL204W, strain HRR25, active compounds read low",0.926
same,normalized growth,"locus YPL209C, strain IPL1, active compounds read low",0.969
same,normalized growth,[8],0.905
same,normalized growth,"locus YPR025C, strain CCL1, active compounds read low",0.972
same,normalized growth,"locus YPR106W, strain ISR1, active compounds read low",0.954
same,normalized growth,"locus YPR111W, strain DBF20, active compounds read low",0.952
same,normalized growth,"strain NNK1, active compounds read low",0.946
same,normalized growth,"strain TSCII, active compounds read low",0.964
